Experiment [1] in a line: ATG_CRE_CIS: Attagene CIS-FACTORIAL HepG2 Assay for human cAMP Responsive Element (CRE) binding protein 3 (AID 2282926). The following applies: HepG2 CRE cis-reporter, Attagene multiplexed mRNA; actives raise or lower the signal. In outline:
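HepG2 cells transiently transfected with a multiplexed reporter library (CRE-driven unit among them) were dosed for 24 h. Reporter mRNA was quantified by RT-PCR, fluorescent labelling, HpaI digestion and capillary electrophoresis, with bidirectional fitting against DMSO baseline.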

Experiment [2] addresses CCAAT/enhancer-binding protein beta (Homo sapiens) (UniProt P17676). Briefly: ATG_C_EBP_CIS: Attagene CIS-FACTORIAL HepG2 Assay for human CCAAT/Enhancer Binding Protein (C/EBP) beta (AID 2282927). The conditions noted are these: HepG2 Attagene cis-factorial transcription factor reporter; actives raise or lower the signal. In outline: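 HepG2, transient MRTU transfection, 24 h treatment. RT-PCR plus CE fluorescence; DMSO negative control, bidirectional fit.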

Experiment [3] is described as follows: ATG_CMV_CIS: Attagene CIS-FACTORIAL HepG2 Assay for human CMV (Internal Marker) (AID 2282928).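 Note: endpoint acts as a background internal control marker rather than a target.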 The conditions noted are these: HepG2 CMV promoter reporter, transcription factor profiling; actives raise or lower the signal. In outline: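 HepG2 cells transiently transfected with multiple cis-regulated reporter units; 24 h compound exposure. Reporter mRNA quantified by RT-PCR, 6-FAM primer-extension labeling, HpaI digestion and capillary electrophoresis; bidirectional fitting against DMSO baseline.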

Experiment [4] is described as follows: ATG_DR4_LXR_CIS: Attagene CIS-FACTORIAL HepG2 Assay for human Liver X Receptor (LXR), DR4 submotif (AID 2282929). The following applies: HepG2 Attagene DR4 cis-reporter, mRNA transcription; actives raise or lower the signal. In short, it runs like this: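 HepG2 cells transiently transfected with cis-promoter-driven multiplexed reporter units (DR4 element) were dosed for 24 h. Reporter mRNA was quantified by RT-PCR, fluorescent primer extension, HpaI digestion and capillary electrophoresis; bidirectional fitting versus DMSO baseline.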

In experiment [5] the target is Aryl hydrocarbon receptor (Homo sapiens) (UniProt P35869). The experiment can be described thus: ATG_Ahr_CIS: Attagene CIS-FACTORIAL HepG2 Assay for human Aryl Hydrocarbon Receptor (Ahr) (AID 2282930). The conditions noted are these: HepG2 AhR cis-factorial reporter transcription; actives raise or lower the signal. In short, it runs like this:
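Endogenous factor activity is tracked through cis-promoter reporter units transfected into HepG2 cells. Transcript levels at 24 h are read by fluorescent RT-PCR and capillary electrophoresis, with activity in either direction scored relative to DMSO.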

Experiment [6] is described as follows: ATG_AP_1_CIS: Attagene CIS-FACTORIAL HepG2 Assay for human Activator Protein 1 (AP-1) (AID 2282931). The following applies: HepG2 Attagene cis-factorial AP-1 reporter mRNA; actives raise or lower the signal. In short, it runs like this:
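HepG2 cells transiently transfected with cis-element-driven multiplex reporter units; 24 h compound exposure. Reporter mRNA quantified by RT-PCR, FAM-labelled fragments resolved by capillary electrophoresis; bidirectional fit versus DMSO baseline.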

Experiment [7] can be described thus: ATG_AP_2_CIS: Attagene CIS-FACTORIAL HepG2 Assay for human Activator Protein 2 (AP-2) (AID 2282932). The conditions noted are these: HepG2 AP-2 cis-reporter, Attagene transcription factor profiling; actives raise or lower the signal. In short, it runs like this: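 Multiplexed mRNA reporter assay in HepG2: cis-regulated units report endogenous factor activity after 24 h treatment. Fluorescence from capillary electrophoresis of RT-PCR products gives the signal, with DMSO as baseline.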

A short description of experiment [8]: ATG_BRE_CIS: Attagene CIS-FACTORIAL HepG2 Assay for human Bone Morphogenetic Protein (BMP) Response Element (BRE) (AID 2282933). The conditions noted are these: HepG2 BMP response element reporter, Attagene transcription factor profiling; actives raise or lower the signal. In outline:
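Endogenous transcription factor activity at a BMP response element was monitored in transfected HepG2 cells 24 h after dosing. Fluorescent RT-PCR products were resolved by capillary electrophoresis, and activity was fitted in both directions versus DMSO.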

Experiment [9] addresses Retinoic acid receptor alpha (Homo sapiens) (UniProt P10276). The experiment can be described thus: ATG_DR5_RAR_CIS: Attagene CIS-FACTORIAL HepG2 Assay for human Retinoic Acid Receptor Alpha (RARE), DR5 submotif (AID 2282934).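 For AC50: reporter responds to endogenous RAR alpha beta and gamma in HepG2 not RARA alone.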 The conditions noted are these: HepG2 Attagene cis-factorial RARE DR5 reporter, mRNA; actives raise or lower the signal. In outline:
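After 24 h of chemical exposure, transiently transfected HepG2 cells were lysed for total RNA; the DR5-regulated reporter transcript was quantified via RT-PCR and capillary electrophoresis, with activity fitted bidirectionally against DMSO.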

In experiment [10] the target is Transcription factor E2F1 (Homo sapiens) (UniProt Q01094). Briefly: ATG_E2F_CIS: Attagene CIS-FACTORIAL HepG2 Assay for human E2F Transcription Factor 1 (AID 2282935). The conditions noted are these: HepG2 Attagene cis-reporter, E2F reporter RNA transcripts; actives raise or lower the signal. In short, it runs like this: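 Measures reporter transcript levels via RT-PCR with capillary electrophoresis detection in HepG2 cells harboring cis-regulated reporter units; 24 h post-dose; bidirectional curve fitting with DMSO as baseline.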
Transcription factor E2F1 (Homo sapiens), sequence (Q01094 whole entry, looked up): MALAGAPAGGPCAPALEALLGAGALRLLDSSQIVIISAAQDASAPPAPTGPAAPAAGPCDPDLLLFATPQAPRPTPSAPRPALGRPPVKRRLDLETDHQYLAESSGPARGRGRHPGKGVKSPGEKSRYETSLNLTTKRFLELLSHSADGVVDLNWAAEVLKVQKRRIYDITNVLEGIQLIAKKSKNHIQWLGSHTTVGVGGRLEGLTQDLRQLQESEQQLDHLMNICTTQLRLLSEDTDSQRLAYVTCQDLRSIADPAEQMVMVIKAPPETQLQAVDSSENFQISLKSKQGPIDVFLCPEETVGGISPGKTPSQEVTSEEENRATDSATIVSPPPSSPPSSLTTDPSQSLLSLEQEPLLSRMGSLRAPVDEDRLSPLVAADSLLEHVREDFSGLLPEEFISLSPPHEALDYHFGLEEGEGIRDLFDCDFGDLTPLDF

A short description of experiment [11]: ATG_E_Box_CIS: Attagene CIS-FACTORIAL HepG2 Assay for human Enhancer Box (E-box) (AID 2282936). The following applies: HepG2 E-box cis-reporter transcription, actives raise or lower the signal. In short, it runs like this: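 First, HepG2 cells receive multiple cis-regulated reporter constructs by transient transfection. Next, chemicals are applied for 24 h. Finally, reporter mRNA is quantified via RT-PCR and capillary electrophoresis, with DMSO as baseline.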

Experiment [12] is described as follows: ATG_M_61_CIS: Attagene CIS-FACTORIAL HepG2 Assay for M61 Transcription Factor (Internal Marker) (AID 2282937). The conditions noted are these: HepG2 Attagene CIS-FACTORIAL M61 internal marker reporter; actives raise or lower the signal. In short, it runs like this: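 HepG2 cells transiently transfected with cis-element-driven multiple reporter transcription units, dosed for 24 h. Reporter mRNA measured by RT-PCR, 6-FAM primer-extension labelling, HpaI digestion and capillary electrophoresis; bidirectional fit versus DMSO baseline.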

Experiment [13] in a line: ATG_EGR_CIS: Attagene CIS-FACTORIAL HepG2 Assay for human Early Growth Response 1 (EGR1) (AID 2282938). The conditions noted are these: HepG2 Attagene CIS-FACTORIAL EGR reporter mRNA; actives raise or lower the signal. In short, it runs like this: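 HepG2 cells transiently transfected with cis-promoter-driven multiplexed reporter transcription units; reporter mRNA measured 24 h after compound dosing by RT-PCR, 6-FAM primer extension, HpaI digestion and capillary electrophoresis. Bidirectional fit versus DMSO baseline.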

Experiment [14] is described as follows: ATG_M_19_CIS: Attagene CIS-FACTORIAL HepG2 Assay for M19 Transcription Factor (Internal Marker) (AID 2282939). The conditions noted are these: HepG2 Attagene CIS-FACTORIAL M19 internal marker reporter; actives raise or lower the signal. In outline:
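Background-control endpoint from a multiplexed HepG2 reporter panel. Cells carrying cis-regulated reporter constructs are treated 24 h, then reporter transcripts are amplified, fluorescently labelled and sized by capillary electrophoresis. DMSO defines baseline.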

Experiment [15] in a line: ATG_ERE_CIS: Attagene CIS-FACTORIAL HepG2 Assay for Estrogen Response Element (ERE) (AID 2282940). The conditions noted are these: HepG2 ERE cis-reporter, Attagene RNA transcript; actives raise or lower the signal. In outline: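 Cells used were human hepatoma HepG2, transfected with multiple reporter transcription units under cis-regulatory promoters. Reporter mRNA, read 24 h post-dosing via fluorescent RT-PCR products on capillary electrophoresis, was fitted bidirectionally relative to DMSO.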

The nature of experiment [16]: ATG_Ets_CIS: Attagene CIS-FACTORIAL HepG2 Assay for human Erythroblast Transformation Specific (ETS) (AID 2282941). The following applies: HepG2 ETS cis-reporter transcription, actives raise or lower the signal. In outline: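 HepG2 cells transiently transfected with cis-promoter reporter transcription units were dosed for 24 h; reporter mRNA was measured by RT-PCR, 6-FAM primer extension, HpaI digestion and capillary electrophoresis, with bidirectional fitting against DMSO baseline.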

Experiment [17] deals with Hepatocyte nuclear factor 3-beta (Homo sapiens) (UniProt Q9Y261). Briefly: ATG_FoxA2_CIS: Attagene CIS-FACTORIAL HepG2 Assay for human Forkhead box A2 (FOXA2) (AID 2282942). The conditions noted are these: HepG2 cis-reporter transcription factor activity, 24 h; actives raise or lower the signal. In short, it runs like this: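 HepG2 cells transiently transfected with multiple cis-regulated reporter transcription units, dosed for 24 h. Reporter mRNA measured by RT-PCR, 6-FAM labelling, HpaI digestion and capillary electrophoresis; bidirectional fitting against DMSO baseline.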
Hepatocyte nuclear factor 3-beta (Homo sapiens), sequence (Q9Y261 whole entry, looked up): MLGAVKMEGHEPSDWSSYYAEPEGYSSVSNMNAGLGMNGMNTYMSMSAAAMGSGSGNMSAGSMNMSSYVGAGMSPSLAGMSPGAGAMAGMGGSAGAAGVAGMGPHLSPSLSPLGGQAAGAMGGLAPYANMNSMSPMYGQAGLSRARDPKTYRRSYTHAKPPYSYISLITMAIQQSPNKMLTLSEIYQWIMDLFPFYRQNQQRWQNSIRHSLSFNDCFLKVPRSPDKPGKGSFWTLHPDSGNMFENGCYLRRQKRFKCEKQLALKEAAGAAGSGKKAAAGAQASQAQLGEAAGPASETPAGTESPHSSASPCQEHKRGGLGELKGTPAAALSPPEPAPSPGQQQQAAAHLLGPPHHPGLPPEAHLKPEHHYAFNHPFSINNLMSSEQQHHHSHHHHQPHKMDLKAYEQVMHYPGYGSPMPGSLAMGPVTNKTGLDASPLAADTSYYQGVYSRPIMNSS

The nature of experiment [18]: ATG_FoxO_CIS: Attagene CIS-FACTORIAL HepG2 Assay for human Forkhead box O (FoxO) (AID 2282943). The conditions noted are these: HepG2 Attagene cis-reporter, FoxO element, mRNA; actives raise or lower the signal. In outline:
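Transfected HepG2 reporter cells exposed to test chemical for 24 h; reporter RNA measured by reverse transcription, PCR and fluorescent capillary electrophoresis; curves fitted for increases and decreases against DMSO.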

Experiment [19] can be described thus: ATG_GATA_CIS: Attagene CIS-FACTORIAL HepG2 Assay for human GATA Binding Protein (AID 2282944). The following applies: HepG2 GATA cis-element reporter, Attagene multiplex mRNA; actives raise or lower the signal. In outline: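 Endogenous transcription factor activity was captured through cis-promoter-driven reporters in transfected HepG2 cells. After 24 h exposure, reporter transcripts were quantified by RT-PCR with fluorescent capillary electrophoresis, and responses fitted both directions against DMSO.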

Experiment [20] is described as follows: ATG_GLI_CIS: Attagene CIS-FACTORIAL HepG2 Assay for human Zinc Finger Protein GLI1 (AID 2282945). The following applies: HepG2, Attagene cis-factorial reporter mRNA, GLI element; actives raise or lower the signal. In outline:
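Transiently transfected HepG2 cells report endogenous transcription factor activity via cis-element-driven reporter units. After 24 h compound exposure, reporter mRNA was measured by RT-PCR with capillary electrophoresis; bidirectional fitting against DMSO baseline.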

Each structure is given as a SMILES string. The source made the active and inactive calls. Rule for the calls: active = hit-call score of the fitted dose curve at least 0.9, where 1 is the maximum; inactive = score below 0.9.

Aryl hydrocarbon receptor (Homo sapiens), sequence (P35869 whole entry, looked up): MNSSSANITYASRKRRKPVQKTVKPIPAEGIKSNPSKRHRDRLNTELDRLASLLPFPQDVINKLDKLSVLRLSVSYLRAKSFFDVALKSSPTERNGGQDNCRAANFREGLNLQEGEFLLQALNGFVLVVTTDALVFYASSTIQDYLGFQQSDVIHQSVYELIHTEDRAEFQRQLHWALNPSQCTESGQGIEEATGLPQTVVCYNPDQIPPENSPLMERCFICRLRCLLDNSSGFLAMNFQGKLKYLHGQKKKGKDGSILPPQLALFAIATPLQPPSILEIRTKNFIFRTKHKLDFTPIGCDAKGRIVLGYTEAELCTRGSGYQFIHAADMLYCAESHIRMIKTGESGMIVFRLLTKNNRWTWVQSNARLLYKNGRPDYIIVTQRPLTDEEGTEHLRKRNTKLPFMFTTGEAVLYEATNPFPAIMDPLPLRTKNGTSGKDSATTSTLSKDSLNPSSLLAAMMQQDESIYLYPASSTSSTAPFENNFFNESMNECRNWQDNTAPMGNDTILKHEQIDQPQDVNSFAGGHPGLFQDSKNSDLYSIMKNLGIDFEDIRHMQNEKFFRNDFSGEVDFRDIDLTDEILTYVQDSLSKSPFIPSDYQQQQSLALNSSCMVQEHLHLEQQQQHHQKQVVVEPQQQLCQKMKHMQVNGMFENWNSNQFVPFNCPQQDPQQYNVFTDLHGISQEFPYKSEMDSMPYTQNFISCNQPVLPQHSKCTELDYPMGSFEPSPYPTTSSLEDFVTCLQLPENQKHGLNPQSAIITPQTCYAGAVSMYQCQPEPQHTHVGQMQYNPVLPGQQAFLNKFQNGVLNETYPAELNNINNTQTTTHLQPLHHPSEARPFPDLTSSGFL
CCAAT/enhancer-binding protein beta (Homo sapiens), sequence (P17676 whole entry, looked up): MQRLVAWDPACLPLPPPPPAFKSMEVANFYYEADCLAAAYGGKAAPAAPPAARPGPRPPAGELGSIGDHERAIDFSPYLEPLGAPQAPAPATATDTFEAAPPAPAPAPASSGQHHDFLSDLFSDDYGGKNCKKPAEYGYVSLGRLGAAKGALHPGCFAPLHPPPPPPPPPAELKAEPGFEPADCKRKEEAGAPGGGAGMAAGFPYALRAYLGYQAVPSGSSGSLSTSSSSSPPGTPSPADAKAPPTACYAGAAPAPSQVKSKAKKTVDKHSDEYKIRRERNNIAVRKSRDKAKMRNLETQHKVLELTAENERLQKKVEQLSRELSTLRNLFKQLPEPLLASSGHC
Retinoic acid receptor alpha (Homo sapiens), sequence (P10276 whole entry, looked up): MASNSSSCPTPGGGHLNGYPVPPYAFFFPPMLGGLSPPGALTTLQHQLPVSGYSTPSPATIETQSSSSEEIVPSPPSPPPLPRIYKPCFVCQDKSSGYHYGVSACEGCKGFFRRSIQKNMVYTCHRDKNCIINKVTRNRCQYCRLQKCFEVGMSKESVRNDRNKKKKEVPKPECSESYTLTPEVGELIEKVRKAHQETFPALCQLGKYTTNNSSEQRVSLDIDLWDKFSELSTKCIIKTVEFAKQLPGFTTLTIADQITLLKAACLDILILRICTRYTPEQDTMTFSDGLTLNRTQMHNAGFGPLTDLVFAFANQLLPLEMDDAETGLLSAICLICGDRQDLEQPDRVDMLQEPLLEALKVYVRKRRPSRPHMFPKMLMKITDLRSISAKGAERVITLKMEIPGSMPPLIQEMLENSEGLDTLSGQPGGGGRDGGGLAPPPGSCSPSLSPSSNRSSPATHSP

As for `CCOC(=O)NNc1nncc2ccccc12`, the result in experiment [1], in experiment [2], in [3], in experiment [4], in experiment [5] and in experiment [6] was inactive. Also, the compound was called inactive in experiment [7], in [8], in experiment [9], in experiment [10], in experiment [11] and in experiment [12]. The result in experiment [13], in [14], in experiment [16], in experiment [17], in [18] and in experiment [19] was inactive. Also, in [20], the result was inactive. Also, in [15], the AC50 is 60 µM (active).
As to `COC(=O)C1=C(C)NC(C)=C(C(=O)OCC(C)C)C1c1ccccc1[N+](=O)[O-]` (stereo not given), the result in experiment [1], in [2], in experiment [3], in experiment [4], in [5] and in [6] was inactive. In addition, the compound was called inactive in experiment [7], in experiment [8], in experiment [9], in experiment [10], in experiment [12] and in experiment [13]. Besides, the outcome in [14], in [15], in experiment [16], in experiment [17], in experiment [18] and in experiment [19] was inactive. Also, the call in experiment [20] was inactive. In experiment [11], the AC50 is 18.6 µM (active).
Regarding `CN(C)c1ccc(C(=N)c2ccc(N(C)C)cc2)cc1`, the AC50 in [1] was 0.399 µM (active); in experiment [2] it was 0.871 µM (active); in experiment [4], 0.056 µM (active); in [5], 0.334 µM (active); in experiment [8] it was 7.22 µM (active); in experiment [9], 7.38 µM (active). The values for the AC50 in [11], in experiment [13] and in experiment [17] were 56.6 µM (active), 1.36 µM (active) and 0.721 µM (active), respectively. For the same compound, the compound was called inactive in experiment [3], in [6], in [7], in [10], in experiment [12] and in experiment [14]. The compound was classed as inactive in experiment [15], in experiment [16], in experiment [18], in [19] and in experiment [20].
As for `CCOCC(=O)O`, the outcome in [1], in experiment [2], in experiment [3], in experiment [4], in experiment [5] and in experiment [6] was inactive. Further, the outcome in experiment [7], in experiment [8], in experiment [9], in experiment [10], in experiment [11] and in experiment [12] was inactive. Moreover, the result in experiment [13], in experiment [14], in experiment [15], in experiment [16], in experiment [17] and in [18] was inactive. The call in experiment [19] and in experiment [20] was inactive.
